Assay results from PubChem BioAssay (NCI).
Values joined by “and” are separate entries in the source; they are usually repeats but may differ in a detail not shown here. Equal entries are not always repeated. Compounds without any hit were thinned out: in the full panel of roughly 83,000, 20% have a hit.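 Values shown are percent growth following 48 h exposure of cells in 96-well plates to a single concentration of compound; below 10 was considered active.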 Active and inactive are the calls of the source.

Test system: MDA-MB-468 breast
Test: NCI-60 one-dose screen, 48 h (100 = growth as untreated, 0 = no growth, -100 = all killed)
Settings: 10 µM unless noted

Row | SMILES | growth
1 | Cc1cc(C)c(-c2c(C)cc(C)cc2CBr)c(CBr)c1 | 45.1% (inactive)
2 | CCn1c(Cc2ccccc2Nc2c(Cl)cccc2Cl)nnc1SCC(=O)Nc1cccc(OC)c1 | 75% (inactive)
3 | Cc1ccc(S(=O)(=O)N(c2ccc(Cl)cc2)c2ccc(Br)cc2C(=O)O)cc1 | 95.9% (inactive)
4 | O=C1C(=O)N(Cc2ccc(-c3ccccc3)cc2)c2ccc(OC(F)(F)F)cc21 | 25% (inactive)
5 | CC(C)C(NC(=O)CN)C(=O)O (stereo not given) | 104% (inactive)
6 | OCCNc1nccc(N2CCN(c3ccnc4cc(Cl)ccc34)CC2)n1 | 54.8% (inactive)
7 | N=c1nc(N)ncn1-c1ccccc1 | 113% (inactive)
8 | COc1cc(-c2[nH]ncc2Nc2ccc(Cl)cc2)cc(OC)c1OC | 55.7% (inactive)
9 | C/C(=N\NC(=O)/C=C/CC(=O)O)c1nnn(-c2ccc([N+](=O)[O-])cc2)c1C | 99.8% (inactive)
10 | O=C1C=C(O)C(=O)C=C1O | 115% (inactive)
11 | Cc1ccc(OCCn2c(C)nn(-c3ccc(Cl)cc3)c2=O)cc1 | 124% (inactive)
12 | CCCCOC(=O)Oc1ccc(C(=O)Oc2ccc(OCC)cc2)cc1 | 113% (inactive)
13 | CC(=O)OCC(=O)[C@@]1(O)CC[C@H]2[C@@H]3CC[C@@H]4C[C@H](O)CC[C@]4(C)[C@H]3C(=O)C[C@@]21C | 98.1% (inactive)
14 | Cc1nnc(-c2ccc3c(c2)nc(/C=C/c2ccccc2)n3C2CCCCC2)o1 | 91.3% (inactive)
15 | COc1ccc(C(=O)c2ccc(OC)c(OC)c2OC)cc1 | -7.95% (active) and -19% (active)
16 | COc1ccc(/C=N/NC(=O)Cn2c(-c3ccc(S(C)(=O)=O)cc3)nc3cc(Cl)ccc32)cc1 | -18.5% (active)
17 | CC1(C)CC[C@]2(C(=O)N3CCOCC3)CC[C@]3(C)C(=CC[C@@H]4[C@@]5(C)CC[C@H](OC(=O)c6cccnc6)C(C)(C)[C@@H]5CC[C@]43C)[C@@H]2C1 | 45.6% (inactive)
18 | COc1ccc(N(C)c2ncnc3occ(C)c23)cc1 | 30.2% (inactive)
19 | Cc1ccc(C(=O)CSc2nnc(-c3ccc(-c4ccc(Cl)cc4)nc3C)o2)cc1 | 94.9% (inactive)
20 | Cc1ccccc1NC(=O)c1cc2ccccc2cc1O | 79.5% (inactive)

Row | SMILES | growth
21 | COc1cc([C@@H]2c3cc4c(cc3[C@H](O)[C@H]3COC(=O)[C@@H]23)OCO4)cc(OC)c1OC | -1.25% (active) and -3.58% (active)
22 | O=c1oc2ccc(I)cc2c(=O)n1-c1ccc(F)cc1F | -8.85% (active)
23 | CC(C)(C)c1nc(-c2cccc(NS(=O)(=O)c3c(F)cccc3F)c2F)c(-c2ccnc(N)n2)s1 | 140% (inactive)
24 | CC1=NN(c2ccccc2)C(=O)/C1=C\N1CC(=O)NC1=S | 101% (inactive)
25 | CC1(C)CC[C@]2(C(N)=O)CC[C@]3(C)C(=CC[C@@H]4[C@@]5(C)C/C(=C/c6ccncc6)C(=O)C(C)(C)[C@@H]5CC[C@]43C)[C@@H]2C1 | -25.2% [100 µM] (active)
26 | CCN1C/C(=N\S(=O)(=O)c2ccccc2)N(CC)C1=S | 97.7% (inactive)
27 | COc1ccc(OC)c(C(=O)c2oc3ccc(Br)cc3c2N)c1 | 23.6% (inactive)
28 | Nc1c(C(=O)Nc2cccc(Br)c2)sc2nc3c(cc12)C(O)CCC3 (stereo not given) | 29.8% (inactive)
29 | C1=C(c2ccccc2)c2ccccc2C1 | 100% (inactive)
30 | O=C1Nc2ccc(Cl)cc2/C1=N/N=C(c1ccccc1)c1ccccc1 | 107% (inactive)
31 | CCCCCCCCC/C(=N\NC(=O)c1ccncc1)c1ccc(O)c(O)c1O | 18.5% (inactive)
32 | CCOC(=O)c1c(NCC(=O)Nc2ccc(Br)cc2)sc2c1CCCC2 | 7.05% (active)
33 | COc1ncc(-c2ccc3ncnc(Nc4cccc(Cl)c4)c3c2)cc1NS(C)(=O)=O | -43.3% (active)
34 | O=C1[C@H]2Cc3c([nH]c4ccccc34)[C@@H](c3c(Cl)cccc3Cl)N2C(=O)CN1C1CCN(Cc2ccccc2)CC1 | 97.7% (inactive)
35 | CCCCCCCCCCCCCCCC[N+](C)(CCO)Cc1cnc[nH]1 (stereo not given) | -16% (active)
36 | COc1ccc(-c2nc3sccn3c2/C=C/C(=O)c2cc(OC)c(OC)c(OC)c2)cc1 | 53.6% (inactive)
37 | C=CCN1CCCC1=O | 96.5% (inactive)
38 | O=C(/C=C/c1cccc(O)c1)c1cccc(-n2cc(-c3ccc4ccccc4c3)[nH]c2=O)c1 | -79.7% (active)
39 | Cc1ccc(NC(=S)NNC(=S)NNc2ccccc2)cc1C | 99.6% (inactive)
40 | CCOC(=O)C(=CCC(C)C)C(=O)OCC | 98% (inactive)
